Here are results for 18 compounds from PubChem BioAssay (NCATS).

A number with no mark means an inactive call. Results filed as inconclusive are left out. Calls of active or inactive are those of the source. The call rests on the fitted dose curve; in most records, active means well fitted curve in the direction sought with a large enough effect; inconclusive means small, poorly fitted or top-dose-only effect, or another doubt; inactive means no such curve, though single readings can be large; an effect the other way counts as inactive or inconclusive. Where a SMILES comes first, the peptide text is derived from it. The star is where a group is joined. βNA = c1ccc2cc(N*)ccc2c1; Cbz = O=C(OCc1ccccc1)*

Test [1] concerns the target Glutathione peroxidase 1 (Homo sapiens) (UniProt P07203). Put plainly: Primary qHTS Assay for Inhibitors of Recombinant Selenoprotein Glutathione Peroxidase 1 (GPX1) (AID 1845191). Further: nearly all actives have a fitted effect of over 65% in size. On activity, negative = inhibition: on the % scale 0 is the no-effect control and ±100 the full control effect. To be noted: recombinant GPX1, GR-coupled NADPH fluorescence, 15 min; series mostly up to 27.7 µM. The essentials: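 GR-coupled assay: compounds preincubated 30 min at room temperature with GPX1, then reaction started with CHP; final 10 nM GPX1, 1 mM GSH, 0.5 mM CHP, 0.5 mM NADPH, 100 nM GR, 0.01% BSA, pH 7.5 Tris buffer. NADPH fluorescence (340/450 nm) read at 0 and 15 min.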
On the technique in general: Quantitative high-throughput screening tests each substance at several concentrations.

For test [2], the target named is Phospholipid hydroperoxide glutathione peroxidase GPX4 (Homo sapiens) (UniProt P36969). Nature of the test: Primary qHTS Assay for Inhibitors of Recombinant Selenoprotein Glutathione Peroxidase 4 (GPX4) (AID 1845192). Further: nearly all actives have a fitted effect of over 65% in size. On activity change, negative = inhibition: on the % scale 0 is the no-effect control and ±100 the full control effect. To be noted: recombinant GPX4, GR-coupled NADPH fluorescence, 15 min; series mostly up to 27.8 µM. The essentials: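 GR-coupled assay: recombinant GPX4 preincubated 30 min with compound at room temperature; final 200 nM GPX4, 1 mM GSH, 0.5 mM cumene hydroperoxide, 0.5 mM NADPH, 100 nM GR, 0.01% BSA, pH 7.5 Tris. NADPH fluorescence (340/450 nm) read at 0 and 15 min.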

Test [3] deals with Luciferin 4-monooxygenase (Photinus pyralis) (UniProt P08659). Put plainly: Primary firefly luciferase (FLuc) qHTS assay for identification of artifact compounds. (AID 1845220). Further: nearly all actives have a fitted effect of over 60% in size.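 On activity change, negative = inhibition: plate controls were DMSO vehicle for no effect and no enzyme for full effect.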 To be noted: purified firefly luciferase, luminescence, 5 min; series mostly up to 54.1 µM. The essentials:
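Titrated compounds were incubated 15 min at RT, protected from light, with luciferin and ATP at 10 uM; reaction started with 10 nM FLuc, luminescence imaged at 5 min, and concentration-response fitted by Hill equation.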

Test [4] can be described thus: Primary fluorescence-based thiol-reactive (MSTI) qHTS assay for identification of artifact compounds. (AID 1845221). Further: nearly all actives have a fitted effect of over 65% in size. Further: potency means the concentration at half of the fitted maximal effect.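 On activity change, negative = thiol reactive: thiol-reactive compounds lower the probe fluorescence signal.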 To be noted: MSTI thiol-reactivity probe, 1 h; series mostly up to 53.8 µM. The essentials:
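A multi-concentration qHTS design tested compounds against 4 uM MSTI, pH 7.4 phosphate-buffered saline. Plates were protected from light for 1 h at room temperature before imaging fluorescence.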

Test [5] concerns Nanoluciferase (engineered Oplophorus gracilirostris luciferase). Put plainly: Primary Nanoluciferase (NLuc) qHTS assay for identification of artifact compounds. (AID 1845222).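 Further: NLuc secreted into diluted conditioned medium of S16 cells; 0% = DMSO and -100% = no enzyme.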 To be noted: NLuc-conditioned medium, Nano-Glo luminescence, 5 min; series mostly up to 54.1 µM. In a few lines:
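qHTS format, against NLuc in S16 cell-conditioned medium. Nano-Glo substrate 1:100 was added after 15 min at room temperature. Luminescence was taken after a further 5 min.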

Test [6] is described as follows: Primary redox qHTS assay for identification of artifact compounds. (AID 1845223).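 Further: 0% = DMSO and 100% = reference compound.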 To be noted: Amplex Red/HRP redox cycling with DTT, fluorescence; series mostly up to 53.8 µM. The essentials: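 Amplex Red (25 uM) and HRP (250 mU/mL) in HBSS, with compounds for 15 min, then 250 uM DTT for 30 min, room temperature, dark. Fluorescence 525/598 nm read; normalized to DMSO and 10 uM DA3003; Hill fit.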

Phospholipid hydroperoxide glutathione peroxidase GPX4 (Homo sapiens), sequence (P36969 whole entry, looked up): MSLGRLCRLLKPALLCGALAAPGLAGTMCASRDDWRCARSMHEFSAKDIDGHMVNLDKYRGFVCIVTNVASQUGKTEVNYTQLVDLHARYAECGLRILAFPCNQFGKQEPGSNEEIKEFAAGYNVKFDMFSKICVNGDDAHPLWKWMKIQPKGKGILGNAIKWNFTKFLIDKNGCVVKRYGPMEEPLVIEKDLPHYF
Glutathione peroxidase 1 (Homo sapiens), sequence (P07203 whole entry, looked up): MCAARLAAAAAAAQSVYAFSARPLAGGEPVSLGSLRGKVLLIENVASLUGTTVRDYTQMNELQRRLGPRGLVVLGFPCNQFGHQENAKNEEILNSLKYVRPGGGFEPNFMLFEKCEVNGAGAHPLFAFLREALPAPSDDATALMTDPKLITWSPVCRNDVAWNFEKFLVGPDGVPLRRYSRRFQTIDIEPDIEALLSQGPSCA

Consider `CC1(C)CCC[C@@]2(C)[C@H]1[C@H](O)C=C(CO)[C@]2(O)CO`, for which the Potency result in test [1], in test [2], in test [3], in test [4], in test [5] and in test [6] was “inactive” in each case.

Consider `C=C1CCC2[C@](C)(CCC[C@]2(C)C(=O)O)[C@H]1CC/C(C)=C/C(=O)OC` (stereo partly drawn), for which the Potency result in test [1], in test [2], in test [3], in test [4], in test [5] and in test [6] was “inactive” throughout.

`CC(C)CC(NC(=O)OCc1ccccc1)C(=O)NC(CC(C)C)C(=O)NC(CCC(=O)O)C(=O)Nc1ccc2ccccc2c1` (stereo not drawn) (Cbz-Leu-Leu-Glu-βNA; configuration not given here): the Potency result in test [1], in test [2], in test [3], in test [4], in test [5] and in test [6] was “inactive” in each case.

For `CC1OC(O[C@@H]2[C@@H](O)[C@H](OC(=O)[C@]34CCC(C)(C)C[C@H]3C3=CCC5[C@@]6(C)CC[C@H](O[C@@H]7O[C@H](C(=O)O)[C@@H](O)[C@H](O[C@@H]8OC[C@@H](O)[C@H](O)[C@H]8O)[C@H]7O[C@@H]7O[C@H](CO)[C@H](O)[C@H](O)[C@H]7O)[C@@](C)(C=O)C6CC[C@@]5(C)[C@]3(C)C[C@H]4O)O[C@H](C)[C@@H]2OC2OC(C)C(OC3OCC(O)C(O)C3O)C(O)C2O)C(O)C(O)C1O` (stereo partly drawn), the Potency entry in test [1] and in test [2] was “inactive” in each case. The activity change, negative = inhibition in test [3] was 1.64% [at 11.6 µM]. Further, the activity change, negative = thiol reactive in test [4] is 288% [at 11.5 µM]. In test [5], the activity, negative = inhibition was 2.13% [at 11.6 µM]. In addition, the redox activity (% of DA3003) in test [6] was 19.3% [at 11.5 µM].

Consider `CC(C)(C)NS(=O)(=O)c1ccc(-c2ccc3[nH]nc(N)c3c2)cc1`, for which the Potency entry in test [1], in test [2], in test [3], in test [5] and in test [6] was “inactive” each time. For the same compound, the Potency in test [4] is 7.52 µM (active).

On to `C[C@H](O)C(O)(C(=O)OCc1ccccc1NC(=O)CCC(N)C(=O)O)[C@H](C)O` (stereo partly drawn), for which the Potency entry in test [1], in test [2], in test [3], in test [4], in test [5] and in test [6] was “inactive” in each case.

For `CC1=C(CCC(C)O[C@@H]2O[C@H](CO)[C@@H](O)[C@H](O)[C@H]2O)C(C)(C)CC(O)C1` (stereo partly drawn), the Potency result in test [1], in test [2], in test [3], in test [5] and in test [6] was “inactive” each time. For the same compound, the Potency in test [4] is 5.85 µM (active).

Regarding `OC[C@H]1O[C@@H](OCc2ccccc2)[C@H](O)[C@@H](O)[C@@H]1O`, the Potency entry in test [1], in test [2], in test [3], in test [5] and in test [6] was “inactive” in each case. The Potency in test [4] is 5.32 µM (active).

Turning to `CC1(C)CCC2(C(=O)O)C(O)CC3(C)C(=CCC4C5(C)CCC(OC6OC(CO)C(O)C(O)C6OC6OC(CO)C(O)C(O)C6OC6OCC(O)(CO)C6O)C(C)(C)C5CCC43C)C2C1` (stereo not drawn), the Potency entry in test [1] and in test [2] was “inactive” throughout. The outcome in test [3] was “inactive [at 11.6 µM]”. Also, in test [4], the activity change, negative = thiol reactive is 154% [at 11.5 µM]. Also, the activity, negative = inhibition in test [5] is 1.68% [at 11.6 µM]. The redox activity (% of DA3003) in test [6] was 17% [at 11.5 µM].

For `CC(=O)OC12CC(C)C(O)C1/C=C(/COC1OC(CO)C(O)C(O)C1O)CCC1C(/C=C(\C)C2=O)C1(C)C` (stereo not drawn), the Potency entry in test [1], in test [2], in test [3], in test [4], in test [5] and in test [6] was “inactive” in each case.

`C=C1CCc2occ(C)c2[C@H]2[C@H]1[C@@]13O[C@@]1(C[C@@H](C)[C@H]3OC(C)=O)[C@H]1O[C@@]21C`: the Potency entry in test [1], in test [2], in test [3], in test [4], in test [5] and in test [6] was “inactive” throughout.

Turning to `O=C(N[C@@H]1CC[C@@H](c2cccc(F)c2F)CN(CC(F)(F)F)C1=O)N1CCC(n2c(=O)[nH]c3ncccc32)CC1`, the Potency entry in test [1], in test [2], in test [3], in test [4], in test [5] and in test [6] was “inactive” each time.

Regarding `CC(=O)OC1C(O)C(C)(O)C(/C=C/C(=O)O)C2(C)CCCC(C)(C)C12` (stereo not drawn), the Potency result in test [1], in test [2], in test [3], in test [4], in test [5] and in test [6] was “inactive” in each case.

With `Fc1ccccc1-c1nc2ccn(Cc3ccc(-c4ccc(C(F)(F)F)cc4C(F)(F)F)nn3)cc-2n1`, the Potency entry in test [1], in test [2], in test [3], in test [4], in test [5] and in test [6] was “inactive” in each case.

As to `CC1CC(=O)[C@]2(O)C(C(=O)OCCc3ccc(O)c(O)c3)=CO[C@@H](O[C@@H]3O[C@H](CO)[C@@H](O)[C@H](O)[C@H]3O)[C@H]12` (stereo partly drawn), the Potency entry in test [1], in test [2], in test [3], in test [5] and in test [6] was “inactive” each time. Besides, in test [4], the Potency was 2.92 µM (active).

Consider `CCCO[C@@H]1O[C@H](CO)[C@@H](O)[C@H](O)[C@H]1O[C@@H]1OC[C@@H](O)[C@H](O)[C@H]1O`, for which the Potency result in test [1], in test [2], in test [3], in test [4], in test [5] and in test [6] was “inactive” throughout.

For `C[C@@H]1O[C@@H](O[C@H]2[C@H](OC(=O)[C@]34CCC(C)(C)C[C@H]3C3=CCC5[C@@]6(C)CC[C@H](O[C@@H]7O[C@H](CO[C@@H]8OC[C@H](O)[C@H](O)[C@H]8O[C@@H]8OC[C@@H](O)[C@H](O)[C@H]8O)[C@@H](O)[C@H](O)[C@H]7O)C(C)(C)C6CC[C@@]5(C)[C@]3(C)C[C@H]4O)O[C@H](CO)[C@@H](O)[C@@H]2O)[C@H](O[C@@H]2O[C@H](CO)[C@@H](O)[C@H](O)[C@H]2O)[C@H](O)[C@H]1O[C@@H]1OC[C@@H](O)[C@H](O[C@@H]2OC[C@@H](O)[C@H](O)[C@H]2O)[C@H]1O` (stereo partly drawn), the Potency result in test [1] and in test [2] was “inactive” each time. Moreover, the activity change, negative = inhibition in test [3] is 2.11% [at 6.45 µM]. In test [4], the activity change, negative = thiol reactive is 385% [at 6.41 µM]. In test [5], the activity, negative = inhibition was 3.87% [at 6.45 µM]. Moreover, the redox activity (% of DA3003) in test [6] was 13.7% [at 6.41 µM].

Turning to `C=C(C(=O)O)[C@@H]1CC[C@H](C)[C@@H]2CC(=O)C(C)=C2C1`, the Potency result in test [1], in test [2], in test [3], in test [5] and in test [6] was “inactive” in each case. The Potency in test [4] was 21.2 µM (active).
